The values that follow come from the supplement of paper PMC10127200.

What all share (assay): Euclidean distance of Cell Painting phenotypic profile (signed KS, 77 features) to DMSO centroid (dimensionless distance); 5 or 10 uM (library dependent); higher = stronger phenotypic change vs DMSO (phenoactivity)
Holding throughout (details): 48 h

One experiment has as its system 786-O. Put shortly:
(§1)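 Harmony extracted 77 features from 20X confocal images (9 fields/well) of stained cells, scoring each as a signed Kolmogorov-Smirnov statistic against same-plate vehicle wells. The cells, five cancer lines and a healthy fibroblast line, had received library compounds for 48 h at 10 or 5 uM depending on library, with 0.1% DMSO final. Phenoactivity is the Euclidean distance from each plate-position-corrected, correlation-weighted, top-dose replicate-averaged profile to the median vehicle profile.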

The next experiment has as its system A549. Put shortly: as §1
Another experiment has as its system DU145. Put shortly:
as §1

A further experiment relates to FB. Put shortly: as §1
The next experiment deals with HEPG2. Put shortly:
as §1

The subject of another experiment is OVCAR4. An outline of the steps: as §1

Each structure is given as a SMILES string. Where a name gives a salt, the structure may show the parent alone.

Consider `COc1cc2ncc(-c3ccccc3)nc2cc1OC` [Tyrphostin AG 1296], for which the Euclidean distance in the experiment with 786-O was 1.46; with A549, 1.34; in the experiment on DU145, 1.58; in the experiment with FB, 1.3; in the experiment on HEPG2, 1.42; with OVCAR4, 1.6.
Turning to `O=C(O)C(Cc1ccccc1[N+](=O)[O-])=NNc1nc(-c2ccc(Cl)c(Cl)c2)cs1` (mixture of isomers), the Euclidean distance in the experiment on 786-O turned out to be 0.716; with A549 it was 1.16; in the experiment on DU145 it was 0.992; with FB, 2.32; with HEPG2, 0.514; in the experiment on OVCAR4 it was 0.642.
In the case of `Cc1nnc(NS(=O)(=O)c2ccc(N)cc2)s1` [Sulfamethizole], the Euclidean distance in the experiment on 786-O was 1.54; in the experiment with A549 it was 0.798; in the experiment on DU145, 1.76; with FB, 0.908; in the experiment with HEPG2, 0.498; with OVCAR4, 1.11.
Regarding `O=C(/C=C/c1ccc(O)c(O)c1)O[C@@H]1C[C@](O)(C(=O)O)C[C@@H](O)[C@H]1O` [Chlorogenic Acid], the Euclidean distance was 1.05 with 786-O; 1.05 in the experiment on A549; 1.38 in the experiment on DU145; 1.17 in the experiment with FB; 1.21 in the experiment on HEPG2; 1.15 with OVCAR4.
As for `c1ccc(CC2=NCCN2)cc1` [Tolazoline HCl], the Euclidean distance was 0.97 in the experiment with 786-O; 1.05 in the experiment with A549; 0.877 in the experiment on DU145; 0.718 with FB; 0.734 in the experiment with HEPG2; 1.42 in the experiment on OVCAR4.
Turning to `CC(C)OC(=O)CCC/C=C\C[C@@H]1[C@@H](CC[C@@H](O)CCc2ccccc2)[C@H](O)C[C@@H]1O` [Latanoprost], the Euclidean distance in the experiment on 786-O came out at 1.13; with A549, 0.914; with DU145, 0.738; with FB it was 1.14; with HEPG2 it was 0.925; with OVCAR4, 1.15.
In the case of `COc1cc2nc(N3CCN(C(=O)C4COc5ccccc5O4)CC3)nc(N)c2cc1OC` (centres undefined) [Doxazosin], the Euclidean distance was 1.52 in the experiment on 786-O; 1.28 in the experiment on A549; 1.55 in the experiment on DU145; 0.683 in the experiment on FB; 0.609 with HEPG2; 1.18 in the experiment with OVCAR4.
Regarding `COc1ccc(CN(CCN(C)C)c2ncccn2)cc1` [Thonzylamine], the Euclidean distance in the experiment on 786-O amounted to 1.16; in the experiment with A549, 1.66; with DU145, 1.32; with FB, 1.44; with HEPG2, 0.672; in the experiment with OVCAR4 it was 1.89.
Regarding `CC(=O)N(O)CCCCCNC(=O)CCC(=O)N(O)CCCCCNC(=O)CCC(=O)N(O)CCCCCN` [Deferoxamine mesylate], the Euclidean distance was 2.45 with 786-O; 2.58 with A549; 6.88 with DU145; 2.61 with FB; 2.02 with HEPG2; 2.86 in the experiment on OVCAR4.
For `Cc1cnc(C(=O)NCCc2ccc(S(=O)(=O)NC(=O)NC3CCCCC3)cc2)cn1` [Glipizide], the Euclidean distance in the experiment with 786-O amounted to 1.39; with A549, 1.31; with DU145, 0.684; with FB, 1.1; in the experiment on HEPG2, 1.74; in the experiment on OVCAR4, 1.36.
As to `COCC(=O)Nc1cc(Sc2ccccc2)ccc1N=C(NC(=O)OC)NC(=O)OC` [Febantel], the Euclidean distance with 786-O is 0.969; in the experiment on A549, 0.892; in the experiment on DU145, 0.944; in the experiment on FB, 1.06; in the experiment with HEPG2, 1.09; in the experiment on OVCAR4, 1.15.
As for `CC(=O)NS(=O)(=O)c1ccc(N)cc1` [Sulfacetamide Sodium], the Euclidean distance worked out at 1.12 in the experiment with 786-O; 0.648 in the experiment on A549; 1.22 in the experiment on DU145; 0.694 in the experiment on FB; 0.673 in the experiment with HEPG2; 1.05 in the experiment on OVCAR4.
For `Cc1nc(Nc2ncc(C(=O)Nc3c(C)cccc3Cl)s2)cc(N2CCN(CCO)CC2)n1` [Dasatinib Monohydrate], the Euclidean distance was found to be 3.41 in the experiment on 786-O; 3.76 in the experiment with A549; 6.08 in the experiment on DU145; 3.53 in the experiment on FB; 2.09 with HEPG2; 4.26 in the experiment with OVCAR4.
Consider `CCc1cc2c(cc1N1CCC(N3CCOCC3)CC1)C(C)(C)c1[nH]c3cc(C#N)ccc3c1C2=O`, for which the Euclidean distance turned out to be 1.54 with 786-O; 2.54 in the experiment with A549; 0.905 in the experiment on DU145; 1.15 with FB; 0.968 with HEPG2; 1.01 in the experiment with OVCAR4.
As to `CC(CN1c2ccccc2Sc2ccccc21)N(C)C` (centres undefined) [Promethazine HCl], the Euclidean distance was determined as 0.72 with 786-O; 0.962 in the experiment with A549; 1.47 in the experiment on DU145; 1.72 in the experiment on FB; 0.856 with HEPG2; 1.1 in the experiment on OVCAR4.
As for `COc1ccc(C(C)=O)c(O)c1` [Paeonol], the Euclidean distance was found to be 1.07 in the experiment on 786-O; 0.755 with A549; 0.885 with DU145; 0.979 with FB; 0.302 in the experiment with HEPG2; 1.58 with OVCAR4.
For `Cc1ccc([N+](=O)[O-])cc1S(=O)(=O)N(C)/N=C/c1cnc2ccc(Br)cn12`, the Euclidean distance was found to be 3.41 in the experiment on 786-O; 4.67 with A549; 2.87 with DU145; 2.69 with FB; 2.06 in the experiment with HEPG2; 4.4 in the experiment on OVCAR4.
As for `COc1ccc2[nH]c([S@@+]([O-])Cc3ncc(C)c(OC)c3C)nc2c1` [Esomeprazole Sodium], the Euclidean distance was found to be 1.75 in the experiment with 786-O; 1.36 in the experiment with A549; 1.05 in the experiment on DU145; 0.915 with FB; 1.26 with HEPG2; 1.34 with OVCAR4.
For the compound `O=C1OC(OC(=O)c2cccnc2Nc2cccc(C(F)(F)F)c2)c2ccccc21` (centres undefined) [Talniflumate], the Euclidean distance in the experiment with 786-O was 0.81; with A549 it was 0.859; in the experiment with DU145, 0.922; with FB, 0.783; in the experiment on HEPG2 it was 0.818; with OVCAR4, 1.
As to `N=C(N)NCCC[C@H](N)C(=O)O` [L-arginine], the Euclidean distance was 1.03 in the experiment on 786-O; 0.798 in the experiment with A549; 1.21 in the experiment on DU145; 0.843 in the experiment on FB; 0.876 in the experiment on HEPG2; 0.97 in the experiment on OVCAR4.
Regarding `O=c1[nH]c(=O)n([C@H]2C[C@H](O)[C@@H](CO)O2)cc1F` [Floxuridine], the Euclidean distance in the experiment on 786-O is 1.86; in the experiment on A549 it was 3; with DU145, 2.5; in the experiment on FB, 1.73; with HEPG2, 2.61; in the experiment on OVCAR4, 2.71.
For the compound `Cc1ccc(-c2c(-c3nn(C)c4ncnc(N5CC[C@H](N6CCCCC6)C5)c34)cnn2C)cc1`, the Euclidean distance in the experiment on 786-O worked out at 0.748; with A549, 0.927; with DU145, 0.814; in the experiment with FB, 1.22; in the experiment with HEPG2 it was 0.843; with OVCAR4, 1.27.
`O=C(CCc1ccc(O)cc1)c1c(O)cc(O)cc1O[C@@H]1O[C@H](CO)[C@@H](O)[C@H](O)[C@H]1O` [Phlorizin]: the Euclidean distance in the experiment on 786-O is 0.911; with A549, 1.18; with DU145, 0.673; in the experiment with FB, 0.849; in the experiment with HEPG2, 1.02; in the experiment on OVCAR4 it was 0.783.
For the compound `CCN(CC)Cc1cc(Nc2ccnc3cc(Cl)ccc23)ccc1O` [Amodiaquine dihydrochloride dihydrate], the Euclidean distance with 786-O was 3.19; in the experiment on A549, 3.25; with DU145, 1.79; in the experiment on FB, 3.65; with HEPG2 it was 3.36; in the experiment with OVCAR4 it was 2.54.
